The list is not random: actives were taken first. Their share in the collection is about 3.6%.
ERa SRC1 inh: blocks coactivator binding to human estrogen receptor alpha | AID 629 | 86,000 compounds, 1.7% hits | P03372 | inhibition, % at 25.6 µM | TR-FRET ER-alpha LBD / SRC-1 peptide, estradiol-bound; in the data active = inhibition above about 50%;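 note: 0% = receptor plus peptide control and 100% = peptide only without receptor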
Target sequence (P03372 whole entry, looked up, the tested form may be a part): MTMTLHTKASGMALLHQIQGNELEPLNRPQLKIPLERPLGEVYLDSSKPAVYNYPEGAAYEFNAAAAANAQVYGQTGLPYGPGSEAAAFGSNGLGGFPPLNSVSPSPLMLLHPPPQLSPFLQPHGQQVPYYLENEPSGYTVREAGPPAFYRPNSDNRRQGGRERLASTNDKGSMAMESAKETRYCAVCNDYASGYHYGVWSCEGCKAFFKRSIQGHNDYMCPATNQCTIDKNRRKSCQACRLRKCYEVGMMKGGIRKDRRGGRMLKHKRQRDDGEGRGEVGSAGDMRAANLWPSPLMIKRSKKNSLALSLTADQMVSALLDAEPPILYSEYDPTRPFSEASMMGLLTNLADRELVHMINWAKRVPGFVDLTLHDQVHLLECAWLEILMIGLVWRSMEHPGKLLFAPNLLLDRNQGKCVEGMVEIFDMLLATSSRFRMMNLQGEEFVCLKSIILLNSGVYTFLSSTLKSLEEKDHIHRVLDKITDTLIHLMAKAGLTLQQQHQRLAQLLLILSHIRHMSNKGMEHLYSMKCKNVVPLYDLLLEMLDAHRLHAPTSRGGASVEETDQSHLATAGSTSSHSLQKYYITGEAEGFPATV
Smad3 inh: inhibitors of human Smad3 transcription factor binding. P84022. TR-FRET Smad3/Dy647-FoxH1 peptide binding, europium anti-His. inhibition, % at 25 µM. 88,000 compounds, 0.29% hits;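 active = compounds that reduce the energy-transfer binding signal between the protein and its labelled peptide by more than half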;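 note: 0% = Smad3 plus labelled peptide maximal FRET and 100% = peptide-only background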
ERa SRC1 pot: ER-alpha (human) coactivator binding potentiation | P03372 | TR-FRET ERalpha-LBD/SRC-Cy5 coactivator binding, 2 h; 100 = basal binding, no effect | 86,000 compounds, 1.3% hits | coactivator binding (% of control), % at 25.6 µM; in the data active = activity above about 200%;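 note: binding measured in presence of low estradiol as agonist stimulus; 0% = peptide alone without receptor and 100% = receptor with peptide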
ERb coact inh: blocks coactivator binding to human estrogen receptor beta; TR-FRET ER-beta LBD / SRC1-Cy5 peptide binding; receptor agonist-loaded with 1 µM estradiol; inhibition, % at 25.6 µM; 86,000 compounds, 1.3% hits;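 active = compounds whose percent inhibition of the receptor-coactivator binding signal exceeds about 50% in the single-dose screen, limit read from the data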;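 note: 0% = receptor plus peptide wells without compound and 100% = peptide-only wells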
Calb biofilm kill: kills Candida albicans biofilms | C. albicans biofilm + clotrimazole, Alamar Blue | inhibition, % at 6 µM | 85,000 compounds, 0.14% hits | AID 834;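 active = inhibition above 20%; inactive = inhibition below 20%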;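 note: preformed 24 hr biofilms exposed to compound for 48 hr; 0% = biofilm without compound and 100% = blank killed by clotrimazole plus chlorhexidine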
Numbers without * were called inactive; . = no result shown; [ ] = dose if it differs, or a comment.

SMILES	ERa SRC1 inh	Smad3 inh	ERa SRC1 pot	ERb coact inh	Calb biofilm kill
CCOC(=O)c1cc(C#N)c(SCC(=O)c2cc(C#N)c(SC)nc2C)nc1C	35	-5	288*	32	3
CC12C(=O)N(Cc3ccco3)C(=O)C1C1c3ccccc3C2c2ccccc21 (centres undefined)	47	5	163	55*[fluorescence artefact?]	4
CCSc1nnc(NC(=O)CSc2nc(CC)nc3c2c(=O)n(C)c(=O)n3C)s1	-2	-19	254*	1	2
COc1cc(-c2nnc(-c3ccc(N4CCOCC4)cc3)o2)cc(OC)c1OC	0	15	109	-6	6
CCCCOc1ccc(-c2c(C#N)c(N)nc(SCC(N)=O)c2C#N)cc1	42	5	271*[fluorescence artefact?]	41	1
CC1CCCN(C(c2cccs2)c2nnnn2Cc2ccccc2)C1 (centres undefined)	-2	-8	84	5	-2
COC(=O)Nc1c(-c2ccccc2)nc2ccccn12	-20	9	106	-8	6
C[N+](C)(C)/N=C/c1ccc(O)c(O)c1	.	13	.	.	.
CCCC1=[N+](CC)CCn2c(C)ccc21	-3	9	115	-9	6
COc1ccc(C(C(=O)NC2CCCC2)N(C(=O)c2ccco2)c2ccc3c(c2)OCO3)cc1OC (centres undefined)	-27	-5	85	57*	2
COc1ccc(-c2c3c(nc4sc(C(=O)Nc5cc(C)on5)c(N)c24)CCC3)cc1	-5	-2	182	1	5
O=S1(=O)N=C(Nc2ccc(N3CCOCC3)cc2)c2ccccc21	-25	-5	80	51*[fluorescence artefact?]	3
O=C(Nc1ccncc1)C1c2ccccc2Oc2ccccc21	98*[fluorescence artefact?]	-11	102	9	-5
CCOC(=O)C1Cc2ccccc2CN1 (centres undefined)	-5	14	102	57*[fluorescence artefact?]	0
Cc1cc(C)nc(NS(=O)(=O)c2ccc(NC(=O)c3ccco3)cc2)n1	-5	6	102	69*[fluorescence artefact?]	4
CC1CCN(C(=O)CSc2nnc(CSc3ncccn3)n2C)CC1	5	3	97	-2	-1
Cc1cccc(-c2nnc(SCC#N)n2-c2cccc(Cl)c2)c1	5	-2	131	-8	11
O=C(Nc1ccc2nc(-c3cccs3)[nH]c2c1)c1cccs1	-3	14	89	21	-7
c1coc(C2Nc3cccc4cccc(c34)N2)c1	74*[fluorescence artefact?]	14	26	78*[fluorescence artefact?]	3
COc1ccccc1OCc1nnc(SCC(=O)NCc2ccco2)n1Cc1ccco1	37	4	207*[fluorescence artefact?]	29	7
O=S1(=O)N=C(N2CCOCC2)c2ccccc21	0	0	108	-15	7
Cc1ccc2nc(SCC(=O)c3cc(C)n(C)c3C)[nH]c2c1	-10	-3	87	-25	1
COc1cc(NCCCC(C)N)c2ncccc2c1 (centres undefined)	70*[fluorescence artefact?]	21	4	90*[fluorescence artefact?]	6
Cc1ccc(C2c3c(oc4ccccc4c3=O)C(=O)N2c2nnc(C(C)C)s2)o1 (centres undefined)	2	20	107	-3	6
COc1ccc(CCn2c(SCC(=O)Nc3cc(C)on3)nc3ccccc3c2=O)cc1OC	5	-3	164	6	1
SMILES	ERa SRC1 inh	Smad3 inh	ERa SRC1 pot	ERb coact inh	Calb biofilm kill
COc1ccc(-c2ccc(-c3noc(-c4cccs4)n3)c(OC)n2)cc1	37	3	474*	29	-2
CCOC(=O)C1Cc2c([nH]c3ccccc23)CN1 (centres undefined)	-6	8	136	4	0
Cc1cc(C)c(S(=O)(=O)N(C)CC(N)=O)c(C)c1	-6	-7	105	-6	1
CC(C)c1nnc(NC(=O)C2CCN(c3nc4ccccc4s3)CC2)s1	67*[fluorescence artefact?]	4	107	-6	10
C=CCNc1sc(C(=O)c2ccccc2)c(N)c1C#N	97*[fluorescence artefact?]	10	98	12	14
CCOc1cccc2cc(-c3nnc(NCc4ccco4)s3)c(=O)oc12	53*	-4	75	49	4
CC1CN(c2nc3ccccn3c(=O)c2/C=C(\C#N)S(=O)(=O)c2ccccc2)CC(C)O1 (centres undefined)	-2	-2	108	0	4

Screening data from PubChem.
